Laboratory results: PubChem BioAssay (EPA / NIEHS)
Several values for one entry are separate records, joined by “and”; a condition that tells them apart may be missing. Equal entries are not always repeated. Inconclusive results are not listed. Where a structure was tested more than once in an assay, its records may differ in their call. Activity calls are given as the source filed them. The calls were made as follows, unless noted: active = hit-call score of the fitted dose curve at least 0.9, where 1 is the maximum; inactive = score below 0.9.

What was measured:
[1] = ATG_TCF_b_cat_CIS: Attagene CIS-FACTORIAL HepG2 Assay for human T-Cell-Factor with beta-catenin (TCF/b-cat) (AID 2282965); conditions: HepG2 TCF/beta-catenin cis-reporter transcription, actives raise or lower the signal
Summary of the method: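 HepG2, transient MRTU transfection, cis-element-driven reporters (endogenous TFs). 24 h compound exposure. Readout: reporter mRNA by RT-PCR + 6-FAM primer extension, HpaI digest, capillary electrophoresis. Gain/loss fit vs DMSO baseline.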

[2] = ATG_TAL_CIS: Attagene CIS-FACTORIAL HepG2 Assay for human TAL Basal Promoter (AID 2282966); conditions: HepG2 Attagene cis-factorial TAL promoter reporter; actives raise or lower the signal;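 also: background control endpoint measuring basal TAL promoter reporter mRNA not a specific factor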
Summary of the method: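 Transiently transfected HepG2 (cis-regulated reporter units), 24 h treatment, mRNA read by fluorescent CE after RT-PCR; bidirectional fit, DMSO baseline.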

[3] = ATG_TGFb_CIS: Attagene CIS-FACTORIAL HepG2 Assay for human Transforming Growth Factor (TGF) (AID 2282967); conditions: HepG2 Attagene CIS TGFb reporter, mRNA transcription; actives raise or lower the signal
Summary of the method: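 After a 24-hour incubation with compound, transfected HepG2 cells were lysed for RNA; reporter cDNA was amplified, fluorescently end-labeled and separated by CE. DMSO served as baseline for bidirectional fits.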

[4] = ATG_VDRE_CIS: Attagene CIS-FACTORIAL HepG2 Assay for human Vitamin D Receptor Element (VDRE) (AID 2282968); conditions: HepG2 VDRE cis-reporter transcription, actives raise or lower the signal
Summary of the method: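 Transient MRTU transfection of HepG2, 24 h compound exposure. Readout: reporter transcripts via RT-PCR and capillary electrophoresis, fluorescence. Bidirectional fit vs DMSO.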

[5] = molecular target: X-box-binding protein 1 (Homo sapiens) (UniProt P17861); experiment: ATG_Xbp1_CIS: Attagene CIS-FACTORIAL HepG2 Assay for human X-box Binding Protein 1 (XBP1) (AID 2282972); conditions: HepG2 XBP1 cis-element reporter, Attagene multiplex; actives raise or lower the signal
Summary of the method: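 Human hepatoma HepG2, cis-element reporter system, 24 h treatment; mRNA quantified by RT-PCR/CE fluorescence; fit relative to DMSO.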

[6] = ATG_M_19_TRANS: Attagene TRANS-FACTORIAL HepG2 Assay for M19 Transcription Factor (Internal Marker) (AID 2282974; active = hit-call score of the fitted dose curve at least 0.9, where 1 is the maximum); conditions: HepG2 Attagene TRANS-FACTORIAL M19 internal marker reporter
Summary of the method: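 Multiplexed TRANS format: HepG2 liver cells bearing transient GAL4-UAS reporter units, chemical treatment 24 h, reporter transcripts quantified by RT-PCR plus capillary electrophoresis. DMSO defines baseline.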

[7] = ATG_GAL4_TRANS: Attagene TRANS-FACTORIAL HepG2 Assay for GAL4 (Internal Marker) (AID 2282976; active = hit-call score of the fitted dose curve at least 0.9, where 1 is the maximum); conditions: HepG2 Attagene TRANS GAL4 internal marker reporter
Summary of the method: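 HepG2 cells transiently transfected with multiplexed GAL4-UAS reporter constructs were dosed for 24 h. Reporter mRNA was measured by RT-PCR, 6-FAM primer extension, HpaI digestion and capillary electrophoresis, and gain of signal was fitted relative to DMSO.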

[8] = molecular target: Estrogen receptor (Homo sapiens) (UniProt P03372); experiment: ATG_ERa_TRANS: Attagene TRANS-FACTORIAL HepG2 Assay for human Estrogen Receptor alpha (ERa) (AID 2282970; active = hit-call score of the fitted dose curve at least 0.9, where 1 is the maximum); conditions: HepG2 Attagene TRANS ERa GAL4 reporter, mRNA
Summary of the method: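 One of 30 multiplexed endpoints from a HepG2 TRANS system, this one reports ERa-Gal4-driven reporter mRNA. Transcripts were quantified 24 hours post-dosing by fluorescent RT-PCR and capillary electrophoresis, with activity scored as induction over DMSO.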

[9] = molecular target: Steroid hormone receptor ERR1 (Homo sapiens) (UniProt P11474); experiment: ATG_ERRa_TRANS: Attagene TRANS-FACTORIAL HepG2 Assay for human Estrogen-Related Receptor alpha (ERRa) (AID 2282971; active = hit-call score of the fitted dose curve at least 0.9, where 1 is the maximum); conditions: HepG2 Attagene TRANS reporter, ERRa transactivation
Summary of the method: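 HepG2 cells transiently transfected with multiplexed GAL4-UAS reporter units reading chimeric ERRa-Gal4 activity; 24 h compound exposure. Reporter mRNA measured by RT-PCR, 6-FAM labelling, HpaI digest and capillary electrophoresis; gain of signal fitted versus DMSO baseline.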

[10] = molecular target: Nuclear receptor subfamily 1 group I member 3 (Homo sapiens) (UniProt Q14994); experiment: ATG_CAR_TRANS: Attagene TRANS-FACTORIAL HepG2 Assay for human Constitutive Androstane Receptor (CAR) (AID 2282969; active = hit-call score of the fitted dose curve at least 0.9, where 1 is the maximum;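 also: activators raise reporter mRNA above DMSO so AC50 marks induction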); conditions: HepG2 Attagene TRANS-FACTORIAL CAR reporter
Summary of the method: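 Transiently transfected HepG2, multiplex TRANS reporters (CAR-Gal4 chimera driving GAL4-UAS reporter). 24 h dosing. Readout: reporter transcript by RT-PCR + capillary electrophoresis, fluorescence intensity; positive direction vs DMSO.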

Measured: AC50

Chain of Steroid hormone receptor ERR1 (Homo sapiens) (P11474 whole entry, looked up, the tested form may be a part): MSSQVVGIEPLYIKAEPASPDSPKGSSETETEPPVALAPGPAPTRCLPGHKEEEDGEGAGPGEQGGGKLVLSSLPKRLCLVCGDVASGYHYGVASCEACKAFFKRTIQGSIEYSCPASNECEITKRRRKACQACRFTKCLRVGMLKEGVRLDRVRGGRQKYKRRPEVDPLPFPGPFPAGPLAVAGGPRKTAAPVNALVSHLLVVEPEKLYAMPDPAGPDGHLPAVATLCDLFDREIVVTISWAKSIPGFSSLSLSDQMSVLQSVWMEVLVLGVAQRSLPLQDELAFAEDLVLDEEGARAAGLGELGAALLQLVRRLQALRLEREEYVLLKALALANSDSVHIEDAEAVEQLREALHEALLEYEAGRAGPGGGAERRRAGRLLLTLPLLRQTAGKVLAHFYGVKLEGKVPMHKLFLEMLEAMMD
Chain of Nuclear receptor subfamily 1 group I member 3 (Homo sapiens) (Q14994 whole entry, looked up, the tested form may be a part): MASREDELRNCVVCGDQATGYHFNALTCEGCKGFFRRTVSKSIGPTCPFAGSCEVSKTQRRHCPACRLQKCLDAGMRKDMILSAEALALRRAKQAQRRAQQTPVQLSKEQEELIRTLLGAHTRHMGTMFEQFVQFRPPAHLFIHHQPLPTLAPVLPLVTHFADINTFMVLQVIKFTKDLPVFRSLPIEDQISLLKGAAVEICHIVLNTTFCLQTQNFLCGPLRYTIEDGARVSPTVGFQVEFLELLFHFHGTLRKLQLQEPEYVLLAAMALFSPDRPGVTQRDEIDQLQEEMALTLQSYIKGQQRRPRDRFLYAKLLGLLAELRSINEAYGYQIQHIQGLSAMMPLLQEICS
Chain of Estrogen receptor (Homo sapiens) (P03372 whole entry, looked up, the tested form may be a part): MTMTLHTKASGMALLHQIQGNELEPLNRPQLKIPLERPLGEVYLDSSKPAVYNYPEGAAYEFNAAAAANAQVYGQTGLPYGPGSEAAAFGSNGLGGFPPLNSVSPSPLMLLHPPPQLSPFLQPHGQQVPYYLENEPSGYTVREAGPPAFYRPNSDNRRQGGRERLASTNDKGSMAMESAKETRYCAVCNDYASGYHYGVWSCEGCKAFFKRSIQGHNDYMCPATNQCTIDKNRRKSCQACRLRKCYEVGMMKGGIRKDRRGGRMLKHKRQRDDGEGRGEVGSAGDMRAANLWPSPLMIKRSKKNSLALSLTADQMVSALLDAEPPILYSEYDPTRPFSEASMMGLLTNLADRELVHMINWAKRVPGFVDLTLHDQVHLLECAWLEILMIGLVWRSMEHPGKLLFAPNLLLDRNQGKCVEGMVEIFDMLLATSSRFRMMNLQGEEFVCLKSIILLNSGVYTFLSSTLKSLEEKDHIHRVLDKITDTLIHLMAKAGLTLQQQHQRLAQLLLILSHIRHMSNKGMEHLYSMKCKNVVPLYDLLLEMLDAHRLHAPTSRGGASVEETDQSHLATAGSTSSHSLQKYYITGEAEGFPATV
Chain of X-box-binding protein 1 (Homo sapiens) (P17861 whole entry, looked up): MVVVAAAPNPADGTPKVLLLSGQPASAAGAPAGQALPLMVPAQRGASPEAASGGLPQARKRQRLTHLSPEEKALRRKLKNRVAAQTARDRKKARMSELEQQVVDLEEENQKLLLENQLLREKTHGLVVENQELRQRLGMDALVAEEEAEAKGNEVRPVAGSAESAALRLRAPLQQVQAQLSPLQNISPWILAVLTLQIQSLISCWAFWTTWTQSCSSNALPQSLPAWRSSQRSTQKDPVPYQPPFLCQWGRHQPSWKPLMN

CC(C)CCCCCCOC(=O)CCCCC(=O)OCCCCCCC(C)C
inactive: [1] | [2] | [3] | [4] | [5] | [6] | [7]

COCC(C)O (stereo unspecified)
inactive: [1] | [2] | [3] | [4] | [8] | [9]

O=C(OCCOCCOC(=O)c1ccccc1)c1ccccc1
inactive: [1] | [2] | [3] | [4] | [6]

ClC1=C(Cl)C(Cl)(Cl)C(Cl)=C1Cl
active: [1] 15.4 µM | [2] 15 µM | [4] 14.7 µM and 7.29 µM | [8] 15.1 µM and 11.1 µM | [5] 13.4 µM and 7.05 µM
inactive: [1] | [2] | [3]

C=C(C)C(=O)OCCC(F)(F)C(F)(F)C(F)(F)C(F)(F)C(F)(F)C(F)(F)F
inactive: [1] | [2] | [3] | [4] | [10] | [5] | [7]
active: [8] 38.4 µM and 49.2 µM

C#C[C@]1(O)CC[C@H]2[C@@H]3CCC4=CC(=O)CC[C@@H]4[C@H]3CC[C@@]21C
inactive: [1] | [2] | [3] | [10] | [5]

CCCCCCCCCCCCCCCS(=O)(=O)Oc1ccccc1
inactive: [1] | [2] | [3] | [4] | [10] | [8]

CC(O)CO (stereo unspecified)
inactive: [1] | [2] | [3] | [4] | [8] | [7]

Cc1cc(CCN2CCN(c3nsc4ccccc34)CC2)cc2c1NC(=O)CC2(C)C
inactive: [1] | [2] | [3] | [10] | [8] | [9]
active: [4] 4.92 µM | [5] 11 µM

NCC(F)(F)C(F)(F)C(F)(F)C(F)(F)C(F)(F)C(F)(F)C(F)(F)F
inactive: [1] | [2] | [3] | [4] | [10] | [8] | [9] | [5] | [7]

O=C(/C=C/c1ccc(O)cc1)CC(=O)/C=C/c1ccc(O)cc1
active: [4] 5.76 µM
inactive: [1] | [2] | [3] | [10] | [8] | [9]

NC(=O)N(O)[C@@H]1C=C[C@H](Oc2cccc(Oc3ccc(F)cc3)c2)C1
inactive: [2] | [3] | [5]
active: [1] 33 µM | [4] 26 µM | [8] 11.2 µM

Cc1oc(-c2ccccc2)nc1CCOc1ccc(C[C@H](Nc2ccccc2C(=O)c2ccccc2)C(=O)O)cc1
inactive: [1] | [2] | [3] | [8] | [7]
active: [4] 16.6 µM

OCCC(F)(F)C(F)(F)C(F)(F)C(F)(F)C(F)(F)C(F)(F)F
inactive: [1] | [2] | [3] | [10] | [8] | [5] | [7]
active: [3] 157 µM | [5] 134 µM

CCCCOCCO
inactive: [1] | [2] | [3] | [4] | [10] | [8] | [9] | [5]

Cc1cc(C)c(O)c(C)c1
active: [8] 100 µM
inactive: [1] | [2] | [3] | [10]

COCC(C)OCC(C)O (stereo unspecified)
inactive: [1] | [2] | [3] | [4] | [9]

C[C@@H]1C[C@H]2[C@@H]3CCC4=CC(=O)C=C[C@]4(C)[C@@]3(F)[C@@H](O)C[C@]2(C)[C@@]1(O)C(=O)COP(=O)(O)O
inactive: [1] | [2] | [3] | [4] | [8] | [5] | [7]
active: [3] 0.473 µM

c1ccc2c(c1)ccc1ccccc12
inactive: [1] | [2] | [3] | [4] | [10] | [8] | [9] | [5]

CC(C)(C)c1cc(C(C)(C)C)c(O)c(C(C)(C)C)c1
inactive: [1] | [2] | [3] | [10] | [8] | [7]
active: [1] 87.1 µM

CCCOC(=O)c1ccc(O)cc1
inactive: [1] | [2] | [3] | [4] | [10] | [9] | [7]
active: [4] 139 µM | [8] 6.31 µM and 20.8 µM

Oc1cc2ccccc2c2ccccc12
inactive: [1] | [2] | [3] | [4] | [8] | [5] | [7]

CC[C@H](C)[C@@H](C(=O)O)n1sc2ccccc2c1=O
inactive: [1] | [2] | [3] | [4] | [10] | [8] | [5] | [6]
